Compound activity: PubChem BioAssay, several laboratories
Rows were chosen to be rich in hits. Some 1.4% of all compounds tested hit in one or more screens of this group.
GALR2 blocker – blocks the human galanin receptor 2; AID 828; GALR2-expressing cells, antagonist mode; O43603; 140,000 compounds, 0.39% hits; inhibition, % at 4 µM; in the data active = inhibition above about 27%;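 note: cells stimulated with galanin 1-16 at roughly its EC80; 0% = agonist challenge control and 100% = basal control without agonist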
Target sequence (O43603 whole entry, looked up): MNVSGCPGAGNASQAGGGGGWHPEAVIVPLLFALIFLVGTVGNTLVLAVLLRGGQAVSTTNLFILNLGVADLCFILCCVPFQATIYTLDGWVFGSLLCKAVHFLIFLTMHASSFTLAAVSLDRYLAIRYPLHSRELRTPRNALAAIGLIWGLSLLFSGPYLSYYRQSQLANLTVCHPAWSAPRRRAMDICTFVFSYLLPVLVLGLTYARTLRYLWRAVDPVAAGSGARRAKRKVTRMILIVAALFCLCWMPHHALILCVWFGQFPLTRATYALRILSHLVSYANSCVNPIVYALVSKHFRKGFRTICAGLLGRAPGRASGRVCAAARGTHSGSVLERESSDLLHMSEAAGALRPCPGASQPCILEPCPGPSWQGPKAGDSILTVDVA
S1P2 antag – blocks the human S1P2 receptor; cell-based S1P2 antagonist assay, inhibition at 5 uM; O95136; 97,000 compounds, 0.21% hits; inhibition, % at 5 µM; in the data active = inhibition above about 45%;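 note: CRE beta-lactamase reporter cells expressing human S1P2 stimulated with S1P; 0% = agonist at EC80 alone and 100% = agonist plus reference antagonist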
Smad3 FoxH1 inh – blocks human Smad3 binding to FoxH1 peptide; P84022; TR-FRET Smad3/Dy647-FoxH1 peptide binding, europium anti-His; inhibition, % at 25 µM; 88,000 compounds, 0.29% hits; AID 630;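 active = compounds that reduce the energy-transfer binding signal between the protein and its labelled peptide by more than half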;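 note: 0% = Smad3 plus labelled peptide maximal FRET and 100% = peptide-only background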
MT1-MMP txn act – activates MT1-MMP transcription. HT1080 MT1-MMP promoter luciferase reporter, luminescence, overnight; hits give high values. activation factor at 10 µM. 86,000 compounds, 0.16% hits. AID 750;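 active = activation factor of at least 2 for MT1-MMP transcription at 10 µM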
GALR2 agonist – activates the human galanin receptor 2; O43603; GALR2-expressing cells, agonist activation read-out; activation, % (concentration not given with the values); 140,000 compounds, 0.48% hits; AID 803; in the data active = activation above about 5%, passing the limit was not always enough;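 note: 0% = vehicle buffer wells and 100% = reference agonist at full effect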
S1P2 agonist – activates the human S1P2 receptor; S1P2-expressing cell line, agonist reporter read-out; activation, % at 4.5 µM; 97,000 compounds, 0.46% hits; in the data active = activation above about 16%;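 note: 0% = vehicle low control and 100% = maximal reference agonist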
* = called active by the depositor.

For CC(=O)Nc1ccc2c(c1)/C(=C/c1ccc([N+](C)(C)C)cc1)c1ccccc1-2 the results were Smad3 FoxH1 inh 93.1*.
For CN(C)CCCNS(=O)(=O)c1ccc(N2CCC(c3ccc(Cl)cc3)=N2)cc1 the results were GALR2 blocker -2.1, S1P2 antag -213.8, Smad3 FoxH1 inh 8.3, GALR2 agonist 131.7* and S1P2 agonist 202.3*.
For Cc1ccc(OCCCCn2ccnc2)c(Cl)c1 the results were GALR2 blocker -2.6, S1P2 antag 0.0, Smad3 FoxH1 inh -8.1, GALR2 agonist -3.1 and S1P2 agonist -5.0.
Screening COc1ccc(C2CC(C(F)(F)F)n3nc(C(N)=O)c(Cl)c3N2)cc1OC (centres undefined) returned GALR2 blocker 8.0, S1P2 antag 16.5, Smad3 FoxH1 inh -2.4, MT1-MMP txn act 1.1, GALR2 agonist 0.6 and S1P2 agonist 23.6*.
`Cc1cc(C)cc(NC(=S)NCCc2ccc(S(N)(=O)=O)cc2)c1` gave GALR2 blocker 3.5 and GALR2 agonist -1.7.
For O=C(O)c1nnsc1-c1ccc(-c2snnc2C(=O)O)cc1 the results were Smad3 FoxH1 inh 33.6.
Screening Cc1ccc2[nH]c(C(=O)O)c(-c3ccccc3)c2c1 returned GALR2 blocker -8.4, S1P2 antag -1.2, Smad3 FoxH1 inh 4.7, MT1-MMP txn act 1, GALR2 agonist -1.8 and S1P2 agonist -3.1.
CCn1nc(NC(=O)c2ccncc2)c2cc3cccc(C)c3nc21 was read as GALR2 blocker -3.3, S1P2 antag -10.8, Smad3 FoxH1 inh 5.8, MT1-MMP txn act 1.1, GALR2 agonist 0.4 and S1P2 agonist 1.6.
Screening CC(=O)Nc1ccc2c(c1)C(=Nc1ccc(C(=O)O)cc1)c1ccccc1-2 returned Smad3 FoxH1 inh -3.4.
`O=C(O)c1cccc2cccc(-c3cccc4cccc(C(=O)O)c34)c12` gave Smad3 FoxH1 inh 66.6*.
`O=C(O)CN(CCN(CC(=O)O)CC(=O)O)CC(=O)O.[Mn+2]` gave Smad3 FoxH1 inh 8.9.
For C/C(N[O-])=C(\C)[N+]([O-])=[Rh][Cl].CC(=N\[O-])/C(C)=N/[O-].NC(N)=[SH+] the results were Smad3 FoxH1 inh -2.1.
Screening Cc1ccc(NC(=S)NCCc2ccc(S(N)(=O)=O)cc2)c(C)c1 returned GALR2 blocker -4.7, S1P2 antag 12.7, GALR2 agonist -0.2 and S1P2 agonist 101.8*.
For CCn1nc(NC(=O)c2ccccn2)c2cc3cccc(C)c3nc21 the results were GALR2 blocker -17.2, S1P2 antag -32.7, Smad3 FoxH1 inh -3.1, MT1-MMP txn act 1.1, GALR2 agonist 6.2 and S1P2 agonist 18.6*.
Screening O=c1ccn(-c2cccc(C(F)(F)F)c2)nc1-c1ccn(-c2ccccc2)n1 returned GALR2 blocker 2.5, S1P2 antag -26.9, GALR2 agonist -1.0 and S1P2 agonist 25.2*.
For COc1ccc(C2CC(C(F)(F)F)n3ncc(C(=O)O)c3N2)cc1OC (centres undefined) the results were GALR2 blocker -1.9, S1P2 antag -2.6, Smad3 FoxH1 inh -9.8, MT1-MMP txn act 1.1, GALR2 agonist -2.5 and S1P2 agonist -3.4.
Screening CCCOc1nc2c(c(=O)n(C)c(=O)n2C)n1CCC returned GALR2 blocker -1.3, Smad3 FoxH1 inh -0.7, MT1-MMP txn act 1.1 and GALR2 agonist 7.8*.
Screening COc1cc(/C=C(/C#N)c2nc3ccccc3[nH]2)ccc1OCC(=O)Nc1ccccc1C(C)C returned GALR2 blocker 4.2, S1P2 antag 1.9, GALR2 agonist -1.5 and S1P2 agonist 18.9*.
For COCCn1c(SCC(=O)Nc2nc3ccccc3s2)nnc1-c1ccoc1C the results were GALR2 blocker 5.7, S1P2 antag -19.0, Smad3 FoxH1 inh 11.0, MT1-MMP txn act 1.1, GALR2 agonist -1.5 and S1P2 agonist 16.2*.
CC1(C)Cc2c(sc(NC(=O)c3ccc(Br)o3)c2C#N)CO1 was read as GALR2 blocker -1.9, S1P2 antag 3.5, Smad3 FoxH1 inh 7.0, MT1-MMP txn act 2.3*, GALR2 agonist 0.6 and S1P2 agonist -2.3.
`CN1CCN(CCCBr)CC1` gave Smad3 FoxH1 inh 12.6.
Screening C=CCN=C(NC#N)SCC(=O)c1cccc(OC)c1 returned GALR2 blocker -15.4, S1P2 antag 30.7, Smad3 FoxH1 inh 3.9, MT1-MMP txn act 2*, GALR2 agonist -1.9 and S1P2 agonist -14.1.
CCCOC(=O)c1ccc(-c2ccc(C=O)o2)cc1 was read as GALR2 blocker 0.2 and GALR2 agonist -0.3.
CCOC(=O)c1c(C)n(C)c2ccc(OCC(O)CN(CC)CC)cc12 (centres undefined) was read as GALR2 blocker 13.4, S1P2 antag 11.3, Smad3 FoxH1 inh 10.7, MT1-MMP txn act 1.2, GALR2 agonist -2.2 and S1P2 agonist -4.6.
For CCCn1c(-c2cc(OC)c(OC)c(OC)c2)nc2nc3ccccc3nc21 the results were GALR2 blocker -9.7, S1P2 antag 5.4, Smad3 FoxH1 inh 1.7, MT1-MMP txn act 1.1, GALR2 agonist -0.8 and S1P2 agonist 16.7*.
For CCn1cc(C(=O)Nc2ccc3c(c2)OCCO3)c2cc(OC)c(OC)cc2c1=O the results were GALR2 blocker -7.1, S1P2 antag 1.1, Smad3 FoxH1 inh -17.2, MT1-MMP txn act 1.2, GALR2 agonist -1.5 and S1P2 agonist 29.3*.
Screening COc1nc(C)nc(NC(=O)NS(=O)(=O)c2ccc(C)cc2)n1 returned GALR2 blocker 1.2, S1P2 antag 1.8, Smad3 FoxH1 inh -9.8, GALR2 agonist -1.4 and S1P2 agonist 25.8*.
For COCn1c(COc2ccc3ccccc3c2)nc2ccccc21 the results were GALR2 blocker 10.4, S1P2 antag -0.4, Smad3 FoxH1 inh 0.9, MT1-MMP txn act 2.3*, GALR2 agonist -1.7 and S1P2 agonist -7.3.
Cc1cccc(-n2nc(C(=O)c3ccco3)cc(-c3nc4ccccc4[nH]3)c2=N)c1 was read as GALR2 blocker 9.6 and GALR2 agonist -0.1.
`O=c1oc2c(CN3CCOCC3)c(O)ccc2c2c1CCCC2` gave GALR2 blocker -0.5, Smad3 FoxH1 inh -6.7, MT1-MMP txn act 1 and GALR2 agonist 5.0*.
Screening Cc1c(C(=O)Nc2ccc(Oc3ccccc3)cc2)sc2nc3n(c(=O)c12)CCC3 returned GALR2 blocker 14.2, S1P2 antag 7.9, Smad3 FoxH1 inh 6.8, MT1-MMP txn act 0.9, GALR2 agonist -1.7 and S1P2 agonist -9.4.
CCOC(=O)C1=C(C)NC(=O)N[C@@H]1c1coc2cc(C)cc(C)c2c1=O was read as Smad3 FoxH1 inh -3.1.
For C/C(=N/NC(=O)c1ccc2c(c1)OCO2)c1cccc(NC(=O)C(C)(C)C)c1 the results were GALR2 blocker 20.2, S1P2 antag -11.9, GALR2 agonist -1.3 and S1P2 agonist 41.1*.
Screening CN(Cc1ccccc1)Cc1nc2c(c(=O)n(C)c(=O)n2C)n1Cc1ccc(F)cc1 returned GALR2 blocker -2.8, S1P2 antag -0.4, Smad3 FoxH1 inh 7.0, MT1-MMP txn act 1.2, GALR2 agonist -1.5 and S1P2 agonist 38.7*.
